Assay results: PubChem BioAssay AID1259313 (Sanford-Burnham Center for Chemical Genomics, 2017)
In all, about 340,000 compounds went through this assay and about 8,500 (2.5%) were called active. The sample holds actives, similar compounds and a random draw of the others, so the mix is not that of the screen. Values without a mark were called inactive.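 The calls were made as follows: active = melting temperature shift of at least 10% of the positive control shift, at one fixed dose; inactive = the rest.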

The compounds below were run on Glutamate receptor ionotropic, NMDA 3A (GRIN3A) ligand-binding domain (assay: binders of NR3A ligand-binding domain, primary screen, biophysical, differential scanning fluorimetry, uHTS (AID 1259313)). Details: NR3A LBD differential scanning fluorimetry, at 25 µM, hits give high values, 0% = protein alone, 100% = glycine-bound protein.
`Cc1c(/C=N\NC(=O)c2cc3ccccc3o2)c2ccccc2n1C` showed a Tm shift relative to glycine control of 2.79%. Compound `O=C(NCCCN1CCOCC1)c1cnn2c(-c3ccccc3)cc(-c3ccccc3)nc12` has a Tm shift relative to glycine control of -3.89%. `C#CCOCCOCCOCCNc1nc(N2CCN(C(=O)CCCCCCCCCCNC(=O)[C@H]([C@@H](C)CC)n3cc(CCCCN=C(N)N)nn3)CC2)nc(N2CCN(C(=O)CCCCCCCCCCNC(=O)[C@H](CO)n3cc(CCCSC)nn3)CC2)n1` was tested, and the Tm shift relative to glycine control was 17% (active). With `CCOC(=O)CNc1nc(Cl)nc(Nc2ccc(OC)cc2OC)n1` the Tm shift relative to glycine control was 13.1% (active). In the case of `Cc1c(Br)ccc(NC(=O)COc2ccccc2C(N)=O)c1C`, the Tm shift relative to glycine control is reported as -0.92%. With `O=c1c2ccccc2nc2n1C(CSCc1cccc(C(F)(F)F)c1)CS2` (stereo not drawn) the Tm shift relative to glycine control was 16.1% (active). In the case of `O=C(O)c1ccc2c(c1)C(=O)N(NC(=O)c1ccc(O)cc1)C2=O`, the Tm shift relative to glycine control is reported as 0.18%. In the case of `Cc1ccc(NC(=O)Cn2c(=O)n(CCC(=O)NC3CCN(Cc4ccccc4)CC3)c(=O)c3ccccc32)cc1`, the Tm shift relative to glycine control is reported as 0.79%. `Cc1ccc(-c2nn(-c3ccccc3)cc2/C=C2\SC(=S)N(CCCCCC(=O)O)C2=O)o1` was tested, and the Tm shift relative to glycine control was -394%. With `CS/C(=C\[N+](=O)[O-])Nc1ccc(C)cc1` the Tm shift relative to glycine control was -1.04%. `CN(C)CCCn1c(N)c(C#N)c2nc(C#N)c(C#N)nc21` was tested, and the Tm shift relative to glycine control was -3.53%. Work on `CC(C)Oc1ccc(/C=N/NC(=O)c2nnn(-c3nonc3N)c2CN(C)C2CCCCC2)cc1` yielded a Tm shift relative to glycine control of 2.01%. Work on `COC(=O)Nc1sc2nc(C)cc(C)c2c1-n1cccc1` yielded a Tm shift relative to glycine control of -4.15%. For `CCOc1ccc(-n2c(SCC(=O)NC3CCS(=O)(=O)C3)nnc2-c2cccnc2)cc1` (stereo not drawn), the Tm shift relative to glycine control was -1.01%. Compound `O=C(OCc1ccc(-c2ccccc2)cc1)c1cccc(O)c1` has a Tm shift relative to glycine control of 9.28%. In the case of `CSCCC(NC(=O)c1ccc(Cl)cc1Cl)C(=O)NNC(=O)c1csc(N2CCOCC2)n1` (stereo not drawn), the Tm shift relative to glycine control is reported as -1.92%. With `CC(C)(C)c1ccc(/C=C2\SC(=O)N=C2N)cc1` the Tm shift relative to glycine control was -1.96%. In the case of `CCOC(=O)C1CCN(Cc2ccc(-c3ccccc3)cc2)CC1`, the Tm shift relative to glycine control is reported as -0.95%. For `Cc1ccc(-c2nn(-c3ccccc3)cc2/C=C/C(=O)Nc2cccc(S(N)(=O)=O)c2)cc1`, the Tm shift relative to glycine control was 28.9% (active). Compound `CCC1SC2=NCCN2C1(O)c1ccc(Cl)cc1` (stereo not drawn) has a Tm shift relative to glycine control of -1.83%. For `CCCOP(=O)(c1ccc(N(C)C)cc1)C(O)c1cc(OC)c(OC)c(OC)c1` (stereo not drawn), the Tm shift relative to glycine control was 3.76%. With `NC(=O)c1oc2ccccc2c1NC(=O)CS(=O)(=O)c1ccccc1` the Tm shift relative to glycine control was -2.6%. In the case of `O=C(Nc1ccccc1)c1ccc2nsnc2c1`, the Tm shift relative to glycine control is reported as 1.64%. `Cc1cccc(NC(=O)C2CCN(C(=O)NC3CCCCC3)CC2)c1` gave a Tm shift relative to glycine control of -0.18%. With `O=C(COc1ccccc1F)NNC(=O)c1cc(Br)ccc1Cl` the Tm shift relative to glycine control was 0.51%. Compound `CCOC(=O)[C@H]1[C@H]2COc3ccc(OC)cc3[C@@H]2N2C(=O)c3ccc(F)cc3NC(=O)[C@@]12C` has a Tm shift relative to glycine control of -0.63%. For `CCCn1c(=N)n(CC(=O)c2ccc(Cl)c(Cl)c2)c2ccccc21`, the Tm shift relative to glycine control was -6.05%. `CCOc1cccc(SCc2noc(C(=O)NC(C)C)c2C(=O)O)c1` was tested, and the Tm shift relative to glycine control was -0.97%. `Cc1ccc(S(=O)(=O)N2[C@@H](c3ccc(Br)cc3)C(C(=O)O)=C[C@H]2CC2CCCC2)cc1` gave a Tm shift relative to glycine control of -1.23%. Work on `Cc1n[nH]c(=O)c2c(NC(=O)COC(=O)c3ncc(Cl)c(Cl)c3Cl)oc(C)c12` yielded a Tm shift relative to glycine control of 4.91%. In the case of `CCOC(=O)N1CCN(C(=O)c2ccccc2SCC(=O)NCC2CCCCC2)CC1`, the Tm shift relative to glycine control is reported as 0.96%. With `CCOc1ccc(Cn2nnc(C(=O)Nc3ccc(OC)cc3OC)c2N)cc1` the Tm shift relative to glycine control was 2.21%. With `CCOC(=O)CN(C(=O)COc1nc(C)cc(C)c1C#N)c1ccc(Cl)cc1` the Tm shift relative to glycine control was 0.21%. With `O=C(N/N=C/c1c[nH]c2ccccc12)c1cc2ccccc2o1` the Tm shift relative to glycine control was 28.7% (active). `COc1ccc(/C(C)=N/NC(=O)c2ccc3nc[nH]c3c2)cc1` gave a Tm shift relative to glycine control of -1.41%. In the case of `CCOc1ccc(NC(=O)CN(C)C(=O)CSc2ccccc2)cc1OCC`, the Tm shift relative to glycine control is reported as -0.35%. `Cc1ccc(C(=O)NCC(=O)OCC(=O)Nc2cccc(S(=O)(=O)N3CCCC3)c2)cc1C` was tested, and the Tm shift relative to glycine control was -2.16%. In the case of `COc1cc([N+](=O)[O-])ccc1NC(=O)COC(=O)CCOc1ccc(C)cc1`, the Tm shift relative to glycine control is reported as 2.57%. `CN1CCN(C(=O)c2ccc(NS(=O)(=O)c3ccccc3)cc2)CC1` showed a Tm shift relative to glycine control of -0.09%. For `Cc1ccc(C(=O)COC(=O)CCN2C(=O)C3C4CCC(C4)C3C2=O)cc1C` (stereo not drawn), the Tm shift relative to glycine control was 1.5%. For `COc1ccc(OC)c(-c2csc(NC(=O)COC(=O)C3CC3)n2)c1`, the Tm shift relative to glycine control was -1.41%. `CC(C)Oc1ccc(CC(=O)NNC(=S)Nc2ccc(Br)cc2)cc1` gave a Tm shift relative to glycine control of -3.79%. In the case of `CC1CN(c2cc(=O)n(Cc3ccc(F)cc3)c(=O)[nH]2)CC(C)O1` (stereo not drawn), the Tm shift relative to glycine control is reported as -2.45%. `O=C(Oc1ccc(F)cc1)N1CCOCC1` was tested, and the Tm shift relative to glycine control was 1.08%. In the case of `CCC(=O)N(C)C(c1ccccc1Cl)c1nnnn1-c1c(C)cccc1C` (stereo not drawn), the Tm shift relative to glycine control is reported as 38.2% (active). With `COc1ccc(CCNC(=O)CN2C(=O)CCSc3ccccc32)c(OC)c1` the Tm shift relative to glycine control was -7.1%. `CCOc1ccc(S(=O)(=O)N/N=C(\C)c2ccc(Cl)c(Cl)c2Cl)cc1` was tested, and the Tm shift relative to glycine control was 16.2% (active). `CCOC(=O)/C(C#N)=C\c1c(C)cc(C)c(COC(C)=O)c1C` was tested, and the Tm shift relative to glycine control was -1.41%. For `CC(NC(=O)COC(=O)c1cc(=O)[nH]c2ccccc12)c1ccccc1` (stereo not drawn), the Tm shift relative to glycine control was -1%. `O=C(NCCc1c[nH]c2ccccc12)C1CCN(Cc2ccc(Br)cc2)CC1` showed a Tm shift relative to glycine control of -4.03%. Compound `CCOc1ccc(NC(=O)c2cc(C)nc3ccccc23)cc1` has a Tm shift relative to glycine control of -0.84%. With `O=c1oc2ccccc2cc1-c1csc(Nc2ccc(O)cc2)n1` the Tm shift relative to glycine control was 12.2% (active). With `COc1cc2ccccc2cc1C(=O)Nc1ccccc1C` the Tm shift relative to glycine control was 3.64%. For `Oc1ccc(-c2nncn2-c2ccccc2)cc1`, the Tm shift relative to glycine control was -3.14%. `CC1CCCC(NC(=O)CSc2nccn2C)C1C` (stereo not drawn) was tested, and the Tm shift relative to glycine control was 3.2%. `O=C(Nc1ccc(C(=O)N2CCOCC2)cc1)Nc1cccc(C(F)(F)F)c1` showed a Tm shift relative to glycine control of -5.51%. Work on `O=C(COc1ccc(-n2cnnn2)cc1)Nc1ccccc1Cl` yielded a Tm shift relative to glycine control of -3.66%. Work on `CSc1nc(N(C)NC(=O)c2cccc(C)c2)c2ccccc2n1` yielded a Tm shift relative to glycine control of 3.17%. In the case of `Cc1cccc(C(=O)Nc2ccc(C(=O)/C=C/c3cccs3)cc2)c1`, the Tm shift relative to glycine control is reported as 29.2% (active). `CN(CCc1ccccn1)C1CCCN(S(=O)(=O)c2ccccc2Cl)C1` (stereo not drawn) was tested, and the Tm shift relative to glycine control was -1.11%. In the case of `COc1ccc(Oc2cn[nH]c2-c2ccc(OC)cc2O)cc1`, the Tm shift relative to glycine control is reported as 17.8% (active). For `COc1cc(/C=C2\CCCc3c2nc2ccccc2c3C(=O)O)cc(Cl)c1O`, the Tm shift relative to glycine control was -0.18%. For `COC(C(=O)Nc1ccc(S(=O)(=O)Nc2ccc(C)c(C)c2)cc1)c1ccccc1` (stereo not drawn), the Tm shift relative to glycine control was 16.2% (active). With `CCc1ccc(NC(=O)C(=O)NNC(=O)c2cccs2)cc1` the Tm shift relative to glycine control was -14.4%. With `CC(=O)N1CCN(CC(=O)Nc2ccc(SC(F)F)cc2)CC1` the Tm shift relative to glycine control was -2.44%. With `COC(=O)c1ccc(NC(=O)c2ccco2)cc1` the Tm shift relative to glycine control was 21.7% (active). `O=C(NCCCN1CCOCC1)C1CCCN(S(=O)(=O)N2CCCCC2)C1` (stereo not drawn) was tested, and the Tm shift relative to glycine control was -1.39%. With `CC(=O)Nc1ccc(S(=O)(=O)NC(C)C(=O)OCC(=O)NC2CCCC2)cc1` (stereo not drawn) the Tm shift relative to glycine control was 0.79%. For `O=C(CN1C(=O)CC(c2ccccc2)S(=O)(=O)c2ccccc21)NC1CCCC1` (stereo not drawn), the Tm shift relative to glycine control was -2.04%. In the case of `CCN1C(=O)C(CC(=O)Nc2cc(C)ccc2C)SC1=Nc1ccc(S(N)(=O)=O)cc1` (stereo not drawn), the Tm shift relative to glycine control is reported as 14.2% (active). `Cn1cccc1C1(C(F)(F)F)NCCNC1=O` (stereo not drawn) gave a Tm shift relative to glycine control of -0.65%. Compound `Cc1nc(NNC(=O)c2ccccc2)cc(-c2ccccc2)n1` has a Tm shift relative to glycine control of -0.16%. Work on `CC1(NC(=O)CCS(=O)(=O)c2ccc(Cl)cc2)CCS(=O)(=O)C1` (stereo not drawn) yielded a Tm shift relative to glycine control of 1.08%. In the case of `CCOc1cc2[nH]c(=S)n(Cc3ccc(C(=O)NCCOC)cc3)c(=O)c2cc1OCC`, the Tm shift relative to glycine control is reported as -2.12%. `N#CCC(=O)N/N=C/c1ccc(SCC(=O)Nc2ccccc2)o1` was tested, and the Tm shift relative to glycine control was 12.7% (active). In the case of `CCCc1cc(-c2nc(-c3ccc(C)cc3)cs2)ccn1`, the Tm shift relative to glycine control is reported as -8.16%. `COc1cc(OC)cc(C(=O)Nc2ncc3c(n2)CC(C)(C)CC3=O)c1` gave a Tm shift relative to glycine control of -0.38%. With `S=c1[nH]c2ccccc2c2ccccc12` the Tm shift relative to glycine control was -5.09%. For `O=C(Nc1cccc(S(=O)(=O)N2CCCC2)c1)c1cncc(Br)c1`, the Tm shift relative to glycine control was -1.22%. In the case of `Cc1cccc(OCc2nnc(SCn3nnc4ccccc4c3=O)o2)c1`, the Tm shift relative to glycine control is reported as -0.61%. With `Cn1cccc1C(=O)OCC(=O)c1ccc(Br)s1` the Tm shift relative to glycine control was 14% (active). `O=[N+]([O-])c1cc(Br)c(O)c(/C=N/Nc2nc3ccccc3s2)c1` was tested, and the Tm shift relative to glycine control was 24.4% (active). For `Cc1nn(-c2ccccc2)c(Cl)c1/C=C/C(=O)c1ccc(O)cc1`, the Tm shift relative to glycine control was 15.2% (active). In the case of `COC(=O)[C@]1(Cc2ccccc2)N[C@H](CN(C)S(=O)(=O)c2ccc(F)cc2)[C@@H]2C(=O)N(Cc3ccccc3)C(=O)[C@@H]21`, the Tm shift relative to glycine control is reported as 0.82%. `COc1ccc(S(=O)(=O)N/N=C\c2ccc(OC)c(COc3ccc(C)cc3[N+](=O)[O-])c2)cc1` gave a Tm shift relative to glycine control of 7.36%. `CCOC(=O)C[C@H]1c2ccc(C(F)(F)F)cc2S(=O)(=O)N1c1ccccc1` gave a Tm shift relative to glycine control of -5.05%. For `Cc1cc(=O)oc2cc(OCC3CC(c4ccccc4Cl)=NO3)ccc12` (stereo not drawn), the Tm shift relative to glycine control was 11.5% (active). `CCOc1ccc(C(CCc2ccccc2)NC(=O)c2ccc(OC)c(OC)c2)cc1OCC` (stereo not drawn) gave a Tm shift relative to glycine control of -0.18%. In the case of `COc1cc(C(=O)Nn2c(O)c(C3=c4ccccc4=NC3=O)sc2=S)ccc1O`, the Tm shift relative to glycine control is reported as 11.1% (active). For `CCN(CC)CCCNC(=O)c1cn(C)c2ccc(S(=O)(=O)N(C)C3CCCCC3)cc2c1=O`, the Tm shift relative to glycine control was -1.61%. In the case of `O=C(COc1ccccc1)Nc1ccc(F)cc1`, the Tm shift relative to glycine control is reported as -8.63%. Compound `COc1ccc(-c2noc(C(C)NS(=O)(=O)c3ccc(NC(C)=O)cc3)n2)cc1` (stereo not drawn) has a Tm shift relative to glycine control of -8.89%. `CCC/C(O)=C1\C(=O)CC(C)(C)CC1=Nc1ccccc1OC` gave a Tm shift relative to glycine control of -0.4%.
